PubChem BioAssay (NCI)
Compounds without any hit were thinned out: in the full panel of roughly 83,000, 20% have a hit.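 Results are percent growth after 48 hours of single-concentration exposure. 100 means growth as in untreated cells, lower positive values show inhibition; negative values down to -100 show cell death.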 A number with no mark means an inactive call. Activity calls are given as the source filed them. Rule for the calls: active = growth percent below 10; inactive = the rest.

Test system: MDA-MB-468 breast
Experiment: NCI-60 one-dose screen, 48 h (100 = growth as untreated, 0 = no growth, -100 = all killed)
Settings: 10 µM unless noted

SMILES	growth
CCOC(=O)N1C/C(=C/c2ccc(Cl)cc2)C(=O)/C(=C/c2ccc(Cl)cc2)C1	33.1%
COc1cc(OC)c(/C=C/C(=O)c2ccc(Nc3ncnc4ccccc34)cc2)c(OC)c1	-34.8% (active)
COc1ccc2[nH]c(-c3ccccc3)c(C=C(C#N)C#N)c2c1	-4.84% (active)
O=C(N/N=C/c1ccc(Cl)cc1)c1ccc(C(F)(F)F)nc1Nc1cccc(C(F)(F)F)c1	16.7%
Cc1nc2sc(C(=O)Nc3cccc4ccccc34)c(N)c2cc1C(=O)c1ccccc1	5.45% (active)
CCCCNC(=O)Oc1ccc(/C(=C(/C)Cc2ccc(OC)cc2)c2ccc(OCCN3CCCC3)cc2)cc1	53.5%
CC(C)(C)OC(=O)Nc1ccc(-c2cccc(Oc3ccc4nnc(Cl)n4n3)c2)cc1	61.9%
COc1ccc(/C=C2\COc3ccc(O)c(O)c3C2=O)c(OC)c1	27.9%
C[n+]1cc2cc3c(cc2c2ccccc21)OCO3	-21.2% (active)
Cc1csc(/N=C(N)/N=C(\N)c2cccc(Br)c2)n1	79.7%
COC(=O)[C@@H](C)CNS(=O)(=O)N(c1cc(C(F)(F)F)cc(C(F)(F)F)c1)C1CCN(Cc2ccc(F)cc2)CC1	23.6%
CC/C(=C(\c1ccc(OCCN2CCCCCCC2)cc1)c1ccc(OC(=O)C2CCCCC2)cc1)c1ccc(Cl)cc1	114%
O=C1CCC/C=C\C[C@H]2C=CC(=O)/C2=C/C[C@H](CCc2cccc(C(F)(F)F)c2)O1	-38.3% (active)
Cn1cc(C(=O)c2nc(-c3c[nH]c4ccc(Br)cc34)no2)c2cc(Br)ccc21	66.1%
C=CCc1cc(Nc2c3ccc(Cl)cc3nc3ccc(OC)cc23)cc(CN(CC)CC)c1O	-19.1% (active)
Cc1ccc(-c2cc3nc(C(Cl)Cl)nc(-c4ccccc4C)n3n2)cc1	49.8%
COc1cc2oc(-c3cccc(C(=O)Nc4ccc(C#N)cc4)c3)cc(=O)c2c(O)c1OC	77.3%
Cn1c(SCC(=O)c2ccc(Br)cc2)nc2ccccc2c1=O	89.9%
CC[C@H](Nc1nc(N)nc(C)c1C#N)c1nc2cccc(CN(C)c3ncc(C(=O)NO)cn3)c2c(=O)n1-c1ccccc1	-11.3% (active)
O=C(Cc1ccc(/C=C/C(=O)c2ncc[nH]2)cc1)Nc1ccccc1	22.2%

SMILES	growth
CCc1ccc(OC(=O)CCl)cc1	116%
CCCCNC(=O)NS(=O)(=O)c1ccc(N2N=C(c3ccc(C)cc3C)CC2c2ccc(N(C)C)cc2)cc1 (stereo not given)	60%
CN1C(=O)N(C)C2C1NN=c1s/c(=C\c3cccnc3)c(=O)n12 (stereo not given)	58.1%
Cc1ccccc1N=C(N)Nc1ccccc1C (tested in a mixture with another compound)	87.1%
O=[N+]([O-])c1ccccc1N=Nc1ccc(O)cc1O	118%
COc1ccc2c(CCc3ccc(Cl)cc3)c3[n+](cc2c1OC)CCc1cc2c(cc1-3)OCO2	-11.7% (active)
CSc1nc(=O)n(Cc2ccc(Cl)cc2)c(=O)[nH]1	121%
O=[N+]([O-])c1ccc2c(c1)S(=O)c1cc([N+](=O)[O-])ccc1N2	94.8%
Cc1cc(S(=O)(=O)/N=C(\N)n2nc(C)c(C)c2C)c(SCc2ccccc2)cc1Cl	66%
C=CC(=O)Nc1cc2c(Nc3ccc(F)c(Cl)c3)ncnc2cc1C#CC(C)(C)N1CCN(C)CC1	-61.1% (active)
Cn1c2ccccc2c2nn(C(=O)c3ccccc3)c(=O)nc21	107%
O=S(=O)(Cc1ccccc1)c1ccccc1	102%
Cc1ccc(-c2nc(SCC(=O)Nc3nc(-c4ccc(Cl)cc4)cs3)[nH]c(=O)c2C#N)cc1	117%
CC(C)n1cc(C2=C(c3cccc4ccccc34)C(=O)NC2=O)c2cc(Br)ccc21	44.4%
O=C1c2ccccc2C(=O)c2c(Nc3ccc(CCO)cc3)ccc(O)c21	38%
O=C(CCCCCCN1CC(=O)N2[C@@H](c3ccc(Cl)c(F)c3)c3[nH]c4ccccc4c3C[C@H]2C1=O)NO	85.5%
CCN(CC)CC(O)Cc1ccc(OC)cc1 (stereo not given)	97.9%
O=C(N/N=C(\CS(=O)(=O)c1ccccc1)c1cc2ccccc2oc1=O)c1ccccc1	117%
Nc1nc(SCc2cccnc2)c2ncn(C3OC(CO)C(O)C3O)c2n1 (stereo not given)	97.4%
CCn1c(Cc2ccccc2Nc2c(Cl)cccc2Cl)nnc1SCC(=O)NN1C(=O)/C(=C/c2cc(OC)c(O)c(OC)c2)SC1=S	-2.96% (active)
